Measurements from ChEMBL document CHEMBL3988442, “University of Dundee, Small-Polar-MMV Screening Library” (2021).
Several values for one entry are separate records, joined by “and”; a condition that tells them apart may be missing. Equal values may be shown once. About 290 (0.85%) of roughly 34,000 compounds showed an effect of 50% or more. What follows is part of a selection rich in strong results, with near analogues and random picks from the rest.

System: Plasmodium falciparum
Assay: Plasmodium falciparum sporozoite viability assay
Assay type: functional, organism-based
Design: scale not given: in the data most compounds retested in dose-response had high values

Structure (SMILES) | Percent Effect (10 mM as filed; unlikely as a test dose) | Percent Effect
CN1CCN(C(=O)[C@H]2C[C@H]3[C@H](CCN3Cc3nccs3)O2)CC1 | – | 0.9025%
CC(C)c1nc(CN2CCN(Cc3ccccn3)CC2)cs1 | – | 0%
CNc1cc(C)nc(N2C[C@H](C3CC3)[C@@H](N)C2)n1 | 11.54% and 8.166% and -2.157% | –
CC(C)c1n[nH]c(C(=O)Nc2ccncc2)c1Br | 98.93% and 67.14% and 45.46% | –
Cc1cnn(CC2CCCN2C(=O)c2cc3ccccc3c(=O)[nH]2)c1 (centres undefined) | – | 2.755%
c1ccc(-c2noc(CCCN3CCCC3Cn3cncn3)n2)cc1 (centres undefined) | 40.22% and 41.76% and 47.25% | –
CC(O)CN1CCN(C(=O)CCOc2ccccc2F)CC1 (centres undefined) | 8.088% and -8.879% and -8.774% | –
COCc1noc(-c2ccc(N3CCCCC3COC)nc2)n1 (centres undefined) | 46.38% and 65.96% and 53.91% | –
COc1ccc(OCCc2cc(C3CNCCO3)nn2C)cc1 (centres undefined) | – | 0.06458%
CN1CCN(C2CCN(c3ccnc(-c4ccccc4)n3)CC2)C1=O | -12.56% and 9.01% and -14.11% | –
CC(C)(C)c1cn2nc(N3CCOC(Cn4cncn4)C3)sc2n1 (centres undefined) | – | 8.052%
COc1ccc(-c2ccnc(C3CCNCC3)c2)cc1.Cl | – | 12.14%
CCc1nc(CN2CCCN(Cc3cnn(C)c3)CC2)no1 | – | -9.563%
CCOC(=O)CN1CCC2(CC1)CC(=O)c1ccc(OC)cc1O2 | – | -0.03409%
CCc1[nH]ncc1C(=O)N1CCCC(n2cncn2)C1 (centres undefined) | – | -4.375%
Cc1nnc2n1CCN(C(=O)c1cc(C)n(-c3ccccn3)c1C)C2 | -4.516% and -0.613% and 8.394% | –
Cc1noc(CN(CCc2ccco2)Cc2cccc(C#N)c2)n1 | -11.78% and -9.281% | –
CCCN(C(=O)c1ccncc1)c1nc2c(s1)CCc1c-2cnn1C | – | 11.45%
Cc1nc(COc2ccc(OC3CCCCNC3=O)cc2)oc1C (centres undefined) | 96.35% and 88.4% | –
O=C(NCc1nn(-c2ccccc2)c2c1CCC2)NCC1COCCO1 (centres undefined) | – | 13.65%
COc1ccccc1C(=O)Nc1nc2c(s1)CN(S(=O)(=O)C1CC1)CC2 | 82.29% and 80.43% | –
Cn1cnc2cc(NC(=O)c3n[nH]c4c3CCC4)ccc21 | -48.98% and -33.08% | –
Cc1nc2cc(-c3nccn3C)nn2c(N2CCCC2)c1C | – | 12.19%
N#Cc1c(SCCN2CCCCC2)sc2c(O)cc(O)nc12 | – | 19.81%
c1ccc2sc(N3CCC4(CCCN4Cc4ncc[nH]4)CC3)nc2c1 | 21.32% and 38.1% | –

Structure (SMILES) | Percent Effect (10 mM as filed; unlikely as a test dose) | Percent Effect
Cc1ncc2c(n1)CN(Cc1nnc(-c3occc3C)o1)CC2 | 65.26% and 48.37% and 69.52% | –
CN1CCN(C[C@@H]2OC[C@H]3CN(CCc4ccccc4)CC[C@H]32)CC1.O=C(O)C(F)(F)F.O=C(O)C(F)(F)F.O=C(O)C(F)(F)F | – | 9.359%
Cc1nn(C)c(Cl)c1C1CCCN1C(=O)c1cc(C2CC2)on1 (centres undefined) | – | 6.06%
CC(C)(C(=O)N[C@@H]1CCC[C@@H](O)[C@@H]1O)c1cccc(F)c1 | – | 7.186%
O=C(Nc1ccc(Cl)cn1)c1nn(C2CCS(=O)(=O)C2)c2c1CCCC2 (centres undefined) | 72.26% and 68.39% | –
CC(=O)Nc1ncc(S(=O)(=O)Nc2cccc(C)c2)s1 | -25.8% and -18.95% | –
CN(C)C(=O)CN1CCC2(CCN(S(C)(=O)=O)CC2)C1=O | – | 9.72%
NC(=O)CN1CCC2(CC1)CC(=O)c1ccc3ccccc3c1O2 | 14.56% and 23.77% and 28.36% | –
CO[C@H]1C[C@@H](O)C12CCN(C(=O)CCCOc1ccccc1)CC2 | 88.4% and 94.39% | –
Cc1cc(C(F)(F)F)nc(C2CCN(C(=O)CO)CC2)n1 | – | -4.597%
Cc1noc(C)c1CN(C)C(=O)NC1CCCN(S(C)(=O)=O)C1 (centres undefined) | – | 9.671%
CCN1CCN(C(C)CNC(=O)Nc2nnc(C)s2)CC1 (centres undefined) | – | -9.257%
Cc1cnn(CC2CCCN2C(=O)c2c(C)noc2C(C)C)c1 (centres undefined) | – | 2.244%
CCC(CC)c1nnc(NC(=O)N2CCC(C(N)=O)CC2)s1 | -8.76% and -13.24% | –
Cc1ccc(OCc2occc2C(=O)N2CCOC(C(=O)O)C2)cc1 (centres undefined) | – | 16.87%
CCN1CCCn2c(nc(CNC(=O)c3ccsc3)cc2=O)C1 | – | -13.03%
COc1ccc2cc(C3CN(C(=O)CN4CCCC4)CCO3)ccc2c1 (centres undefined) | 56.27% and 53.19% and 50.16% | –
Cc1noc(NC(=O)c2ccc(OC(F)(F)F)cc2)n1 | – | -13.94%
Cc1noc(CNc2ccc(C(=O)N3CCCC(C)C3)cc2C)n1 (centres undefined) | 12% and 12.75% and 4.849% | –
CCCc1nnc(NC(=O)N2CCCC(NC(C)=O)C2)s1 (centres undefined) | 54.93% and 67.74% | –
Cc1ccc(C2(C(=O)NCCCn3cccn3)CCOCC2)cc1 | -25.15% and -19.39% | –
CCN(CC1CCOC1)C(=O)c1ccccc1S(=O)(=O)CC (centres undefined) | – | 6.872%
Clc1cc(CN2CCCCC2Cn2cncn2)c2ncccc2c1 (centres undefined) | – | -10.63%
Cl.O=C(NCC(F)F)c1cnc(C2CCCN2)cn1 (centres undefined) | – | 6.016%
COCCN(Cc1cccc(C#N)c1)Cc1nc(C)no1 | 48.82% and 52.01% | –

Structure (SMILES) | Percent Effect (10 mM as filed; unlikely as a test dose) | Percent Effect
CC(C)NC(=O)CC1CC2(CCN(CC3CC3)CC2)Oc2ccccc21.O=C(O)C(F)(F)F (centres undefined) | – | 11.82%
O=C(O)C(F)(F)F.O=C(c1ccsc1)N1C[C@@H]2CCN(c3cccnc3)C[C@@H]2C1 | – | 9.933%
CN(CC(=O)NCc1ccco1)Cc1nc2c(s1)CCCC2 | 18.7% and 19.42% | –
COc1cccc(CN2CCCCCC2c2cccc(C)c2)c1O (centres undefined) | 44.13% and 43.49% and 59.81% | –
CN(C)CCN1Cc2ncn(C)c2C(COCC(=O)N(C)C)C1 (centres undefined) | – | 10.44%
CC(=O)N1CC(c2ccnc(Nc3ccc(C)cn3)n2)C1 | 15.77% and 8.208% and 11.03% | –
c1cnc(-c2nc(CN3CCCC(N4CCCC4)C3)cs2)nc1 (centres undefined) | – | 5.451%
COc1ccc(-n2ncc3c2NC(=O)CSC3C(C)C)cc1 (centres undefined) | – | -10.71%
Cl.O=S1(=O)CCC(NCCn2cncc2-c2ccc3c(c2)CCCO3)C1 (centres undefined) | – | -8.887%
CN1CCC(c2cccc(Cc3ccc(C(F)(F)F)cc3)n2)CC1 | – | 3.398%
Cc1nc[nH]c1CN1CCCN(c2nc3ccccc3s2)CC1 | 2.478% and -18.14% | –
CCOc1ccnc(N[C@@H](Cc2ccccc2)C(N)=O)n1 | – | 0.8772%
CC(NC(=O)NCCCn1cncn1)c1ccc2c(c1)CC(=O)N2 (centres undefined) | – | 3.485%
O=C(C1CCOCC1)N1CCc2ncc(CN3CCCCC3)n2CC1 | – | -3.866%
Cn1cnc(-c2nc(C(=O)NC3CC3)c3ccccn23)c1 | – | 10.82%
NC(=O)c1ccc(CN2CCCC(O)C2)cc1 (centres undefined) | – | -1.578%
CC(=O)NCC(=O)N1CCOC(c2cccc(N)n2)C1 (centres undefined) | – | 2.685%
O=C1CCCN1Cc1nnc2n1CCN(Cc1ccco1)C2 | – | 15.42%
Cn1ccnc1CN1CCN(Cc2noc(C3CC3)n2)CC1 | – | 10.42%
c1ccc(OCCN2CCC(c3nnc(-c4cccnc4)o3)CC2)cc1 | – | -3.337%
CC[C@@H](C)[C@@H](N)C(=O)Nc1cccc(-c2cnc(N(C)CCO)nc2)c1 | – | 4.657%
Cl.Cl.Cn1nc(C2CNCCO2)cc1CCOc1ccc(Cl)cc1 (centres undefined) | – | -1.356%
CC(=O)N1CCC1c1nc(-c2ccc(C)s2)no1 (centres undefined) | – | -4.556%
Cc1cccc(Nc2nccnc2C2CCCN(CC(=O)N(C)C)C2)n1 (centres undefined) | – | 4.997%
CCOc1ccc(CCCC(=O)N2CCC(C(=O)NC)C2)cc1C (centres undefined) | – | -7.967%

Structure (SMILES) | Percent Effect (10 mM as filed; unlikely as a test dose) | Percent Effect
CCn1c(N)nc2cc(C(=O)NCCNc3ncccc3C)cnc21 | -11.01% and -17.43% | –
Cc1nc[nH]c1CN1CCCC12CCN(c1nc3ccccc3s1)CC2 | 73.34% and 82.13% | –
CN1CCN(Cc2cnc3n2CCN(Cc2cccs2)C3)CC1.O=C(O)C(F)(F)F.O=C(O)C(F)(F)F.O=C(O)C(F)(F)F | – | -13.03%
CCc1cnc(COc2ccc(OC3CCCCNC3=O)cc2)o1 (centres undefined) | -31.83% and -45% | –
CC(C)Nc1ncnc2c1CCN(C(=O)c1ccc[nH]1)CC2 | – | -7.967%
Cc1ccccc1OCCCC(=O)NCC1CN(C)CCO1 (centres undefined) | 6.067% and -2.638% and -0.6996% | –
O=C(C1CC1)N1CCc2nc(C3CCN(C(=O)C4CC4)C3)nc(O)c2C1 (centres undefined) | – | 2.355%
Cl.Clc1ccc(-c2ccc(C3CNCCO3)nc2)cc1 (centres undefined) | 88.25% and 80.55% and 85.69% | –
c1ccc2sc(N3CCCC4(CCOC4)C3)nc2c1 (centres undefined) | -44.73% and -22.63% and -45.78% | –
CN1CCC(c2cccc(NCc3nccn3C)n2)CC1 | 4.151% and -3.748% and -15.94% | –
COC(=O)CCCNC(=O)N1CCc2c([nH]c3ccc(Cl)cc23)C1 | 80.07% and 78.06% | –
COCc1noc(-c2ccc(N3CCCC3c3ccc(F)cc3)nc2)n1 (centres undefined) | – | -8.49%
COc1ccc(CC(=O)N2CCCC2Cn2cc(C)cn2)cc1OC (centres undefined) | 8.878% and 3.897% and 0.6031% | –
O=S(=O)(c1ccccc1)N1CCC[C@]2(C[C@H](OCC3CC3)CO2)C1 | – | -0.3567%
COc1cc(NC(=O)c2ccc(CN3CC[C@H](O)C3)cc2)cc(OC)c1 | 90.3% and 82.4% | –
Cc1nc(NCc2cccc(F)c2)cc(C2CCNCC2)n1.Cl | – | 0.8951%
Cc1cc(C)nc(C2CCN(C(=O)c3cnc(N(C)C)nc3)C2)n1 (centres undefined) | – | -0.8427%
Cc1nc(CN(C)Cc2cc3c(cc2OC(F)F)OCO3)cs1 | -8.742% and -16.17% | –
CN1CCOC(C(=O)Nc2ccc3[nH]nnc3c2)C1 (centres undefined) | -26.35% and -20.34% | –
CC(C)(C)n1ncc2c1CCCC2NCc1ccc2c(c1)OCCO2 (centres undefined) | 101% and 99.54% | –
OCCN1CCN(Cc2coc(-c3cccc(Cl)c3)n2)CC1 | – | -3.989%
CCc1nc(CNC2CCCc3c2cnn3CC)cs1 (centres undefined) | -15.59% and -14.06% | –
O=C(NC1CCCCC1)NC1CCCc2c1cnn2CCO (centres undefined) | -11.63% and -7.35% and -4.902% | –
Cn1cnnc1C1CCN(C(=O)CCCOc2ccccc2F)CC1 | 83.01% and 69.05% and 60.83% | –
